Reference: article PMC4336329 (PLoS ONE, 2015)
The campaign covered roughly 310,000 compounds. About 2,200 (0.71%) showed an effect of 50% or more. Effects have a minus sign here. This excerpt belongs to a sample that is enriched for strong results.

biological target: human ether-à-go-go-related gene (hERG) potassium channel (human, UniProt Q12809); assay: primary screen, population patch clamp on CHO cells stably expressing hERG; higher = less effect of the substance
Experimental: Briefly, Chinese hamster ovary (CHO) cells stably expressing the hERG channel were dislodged from tissue culture flasks and dispensed into PPC plates. […] During the recording, background leak currents were estimated by a 100 ms step to -80 mV from an initial holding potential of -70 mV and subtracted from the subsequent current measurement. The campaign was conducted in two phases using slight differences in recording protocol. In the first phase, the initial voltage pulse used a 100 ms step to -30 mV from a holding potential of -70 mV, a 2 s conditioning step to +25 mV, and a 2 s test step to -30 mV. During the second phase of the screen, the potential during the conditioning step was raised to +45 mV. In both phases of the campaign, a secondary voltage pulse was applied using the same parameters as the second phase initial pulse. The initial and secondary pulses were applied in the absence of compound, and upon application of 1 μM and 10 μM test concentrations. Small molecule effects on hERG current density were quantified by […].

Chain of human ether-à-go-go-related gene (hERG) potassium channel (Q12809 whole entry, looked up): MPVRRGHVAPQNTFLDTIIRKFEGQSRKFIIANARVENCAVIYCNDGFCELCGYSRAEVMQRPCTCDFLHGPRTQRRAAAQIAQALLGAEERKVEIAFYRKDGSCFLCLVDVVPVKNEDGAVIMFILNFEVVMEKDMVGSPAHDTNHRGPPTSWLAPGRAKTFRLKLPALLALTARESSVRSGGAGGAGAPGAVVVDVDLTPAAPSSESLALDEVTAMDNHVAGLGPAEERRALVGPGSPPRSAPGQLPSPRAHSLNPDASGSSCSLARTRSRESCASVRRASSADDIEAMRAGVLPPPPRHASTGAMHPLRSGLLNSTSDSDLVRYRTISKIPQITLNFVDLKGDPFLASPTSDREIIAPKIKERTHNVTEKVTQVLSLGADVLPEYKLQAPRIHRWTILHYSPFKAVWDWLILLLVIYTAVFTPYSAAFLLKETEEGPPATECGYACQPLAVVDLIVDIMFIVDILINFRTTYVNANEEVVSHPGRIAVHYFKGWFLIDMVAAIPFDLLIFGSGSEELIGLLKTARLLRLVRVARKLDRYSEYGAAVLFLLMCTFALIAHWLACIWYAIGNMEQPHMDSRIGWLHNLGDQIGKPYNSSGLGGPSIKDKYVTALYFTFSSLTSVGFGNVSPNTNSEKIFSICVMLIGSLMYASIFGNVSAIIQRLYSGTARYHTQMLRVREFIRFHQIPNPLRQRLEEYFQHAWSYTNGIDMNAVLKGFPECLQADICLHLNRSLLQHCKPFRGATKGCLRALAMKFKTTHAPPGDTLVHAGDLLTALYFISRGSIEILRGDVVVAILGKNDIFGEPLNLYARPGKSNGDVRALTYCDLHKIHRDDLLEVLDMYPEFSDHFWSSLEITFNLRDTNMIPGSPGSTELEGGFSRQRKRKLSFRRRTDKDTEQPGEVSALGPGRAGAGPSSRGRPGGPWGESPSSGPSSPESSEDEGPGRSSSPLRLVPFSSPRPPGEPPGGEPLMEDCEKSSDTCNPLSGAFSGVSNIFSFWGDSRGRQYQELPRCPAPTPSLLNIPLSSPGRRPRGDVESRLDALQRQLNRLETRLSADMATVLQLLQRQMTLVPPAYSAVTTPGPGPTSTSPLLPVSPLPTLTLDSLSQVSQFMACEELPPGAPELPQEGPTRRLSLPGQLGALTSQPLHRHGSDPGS

| SMILES | hERG current change (%, negative = inhibition) at 1uM [%] |
| --- | --- |
| CC1CCc2nc(NC(=O)Cc3cccs3)sc2C1 (centres unmarked) | 12.7 |
| Cl.O=C(c1ccco1)N(CCCN1CCOCC1)c1nc(-c2ccc(Cl)cc2)cs1 | -5.41 |
| COc1ccc(C(=O)c2coc3ccc(O)c(CN4CCCC4)c23)cc1 | -56.9 |
| CCc1ccc(-c2nc(CN3CCC(C(=O)NCCN(CC)c4ccccc4)CC3)c(C)o2)cc1 | -15.6 |
| Cc1cccc(Nc2nc(N)nc(CN3CCN(Cc4ccc5c(c4)OCO5)CC3)n2)c1 | -74.3 |
| COc1cccc(C(=O)N2CCN(C(=O)COc3ccc4ccccc4c3)CC2)c1 | -3.85 |
| COc1ccc(-c2noc(CSc3nc4ccccc4c(=O)n3-c3ccccc3)n2)cc1 | 1.58 |
| COc1ccccc1C1CCN(Cc2ccccc2)CC1 | 8.45 |
| Cn1c(CC(=O)Nc2ccc(Cl)c(Cl)c2)nnc1SCC(=O)NCc1ccccc1 | 9.85 |
| CCOC(=O)CSc1nnc(Cn2c(=O)sc3ccccc32)n1C | -3.18 |
| Cc1nc(NCCC(C)C)c2nnn(Cc3ccccc3)c2n1 | 11.3 |
| CCCCCCCCOC(=O)c1nc(Cl)c(Cl)c(N)c1Cl | -64.4 |
| COc1cccc2c1OCC/C2=N\NC(=O)COc1ccccc1C | -13.9 |
| CCc1cc(C(=O)N/N=C/c2ccc(O)cc2)c2ccccc2n1 | 9.78 |
| CCc1ccc2c(CN3CCN(Cc4ccccc4)CC3)cc(=O)oc2c1 | -84.6 |
| Cc1ccc(Cl)cc1NS(=O)(=O)Cc1ccccc1 | 14.1 |
| CCOC(=O)C1(CCc2ccccc2)CCN(Cc2cnc(N(C)C)s2)CC1 | -86.4 |
| CCN1CCN(CCc2nc3cc(NC(=O)COc4ccccc4)ccc3n2C)CC1 | 0.262 |
| O=C1C2CCCN2C(=O)N1CCCCN1CCN(c2ccccc2)CC1 (centres unmarked) | 1.66 |
| C/C=C(\C)C(=O)NCCN1C2=NC[C@H](C(C)C)N2C[C@H]1Cc1ccc(O)cc1 | 29.8 |
| CN(C)c1ccc(CNc2nc(-c3ccccc3)nn2S(C)(=O)=O)cc1 | 14.6 |

| SMILES | hERG current change (%, negative = inhibition) at 1uM [%] |
| --- | --- |
| O=C(O)c1cccc(Nc2ccc([N+](=O)[O-])c3nonc23)c1 | 2.1 |
| CCc1nc(SCC(=O)NC2CC2)c2c(C)c(C)sc2n1 | -4.16 |
| Cc1cc(C)c[n+](CC(=O)c2ccc(C)c([N+](=O)[O-])c2)c1.[Br-] | 4.61 |
| COc1ccc(CNC(=O)NCc2ccc(OC)c(OC)c2)cc1OC | 17.1 |
| COc1cc(OC)c2ccc(=O)oc2c1C(CCN1CCCC1)c1ccc2c(c1)OCO2 (centres unmarked) | -7.33 |
| COc1cccc(Nc2nnc(Cc3cccnc3)c3ccccc23)c1 | -83.2 |
| O=C(CN1CCN(Cc2ccc(Cl)cc2)C1=O)NCCCN1CCOCC1 | 4.56 |
| Cn1c(CCN2CCN(c3ccccn3)CC2)nc2cc(NC(=O)COc3ccc([N+](=O)[O-])cc3)ccc21 | 9.63 |
| Oc1ccc(/C=N/Nc2ccc(C(F)(F)F)cn2)cc1 | 7.84 |
| O=C(/C=C/c1cccc(F)c1)NC1CCN(Cc2ccccc2)CC1 | -51.4 |
| CC(=O)N1CCN(C(=O)COc2ccc(Br)cc2)CC1 | 3.21 |
| CC(=O)c1ccc(NC(=O)C(C)N(C)CC(=O)Nc2ccccc2Cl)cc1 (centres unmarked) | 14.4 |
| N=c1c(C(=O)NCc2ccc(F)cc2)cc2c(=O)n3ccccc3nc2n1Cc1ccco1 | -85 |
| NC(=O)C1(c2ccccc2)CCC(=O)N1c1ccccc1 (centres unmarked) | 14.8 |
| CN(C)CCCN(C(=O)c1ccco1)c1nc2c(F)cccc2s1.Cl | -62.9 |
| COc1cccc(-c2cccc(NC(=O)C3CCN(C4CCOCC4)CC3)c2)c1 | -14.6 |
| Cc1ccc(CNC(=O)[C@H](C)NC(=O)C2CCN(C(=O)[C@@H](N)CC(C)C)CC2)cc1 | 6.77 |
| O=C(Cc1c(F)c(F)c(F)c(F)c1F)Nc1nc(-c2ccccc2)cs1 | 9.84 |
| CN(C)c1ccc(/C=C/C(=O)c2ccccc2)cc1[N+](=O)[O-] | -0.74 |
| CCOC(=O)C1(CCOc2ccccc2)CCN(Cc2ccc(COC)o2)CC1 | -41.9 |
